Experimental data taken from paper PMC6925144, “A prospective compound screening contest identified broader inhibitors for Sirtuin 1” (Scientific Reports, 2019).
Whole data set: some 3,200 compounds, median “TSA(without NAD+) / Primary screening (TSA) / delta Tm (K)” near -0.07, cut for the highest 2% near 0.37. This is one part of a sample in which the highest values are shown more often than they occur.

Target: NAD-dependent deacetylase Sirtuin 1 (human, UniProt Q96EB6)
Test: primary screen, delta tm
Design: single well (n = 1)
Conditions: 10 µM
Experimental: A total of 3,192 compounds extracted from the proposed lists were first screened by thermal shift assay (TSA), which determined a melting temperature shift (ΔTm) of Sirtuin 1 upon the addition of a test compound at a concentration of 10 µM (n = 1) with primary hit criteria of ΔTm > 0.45 K or ΔTm < −1.5 K. Primary hits (48 compounds) were retested in the same assay at three concentrations (5, 10, 20 µM, n = 4) for hit confirmation and for dose-dependency check. Secondary hits (41 compounds) were checked their selectivity for Sirtuin 1 based on counterscreening on unrelated protein targets (bovine carbonic anhydrase (CA) and recombinant SH2 domain of hABL1 kinase (ABL1)) at three different concentrations (5, 10, 20 µM, n = 4), which yielded 38 hit compounds, hereafter referred to as TSA hits. The TSA screening above was conducted in the absence of NAD+.

NAD-dependent deacetylase Sirtuin 1, sequence (Q96EB6 2-747 limits assumed): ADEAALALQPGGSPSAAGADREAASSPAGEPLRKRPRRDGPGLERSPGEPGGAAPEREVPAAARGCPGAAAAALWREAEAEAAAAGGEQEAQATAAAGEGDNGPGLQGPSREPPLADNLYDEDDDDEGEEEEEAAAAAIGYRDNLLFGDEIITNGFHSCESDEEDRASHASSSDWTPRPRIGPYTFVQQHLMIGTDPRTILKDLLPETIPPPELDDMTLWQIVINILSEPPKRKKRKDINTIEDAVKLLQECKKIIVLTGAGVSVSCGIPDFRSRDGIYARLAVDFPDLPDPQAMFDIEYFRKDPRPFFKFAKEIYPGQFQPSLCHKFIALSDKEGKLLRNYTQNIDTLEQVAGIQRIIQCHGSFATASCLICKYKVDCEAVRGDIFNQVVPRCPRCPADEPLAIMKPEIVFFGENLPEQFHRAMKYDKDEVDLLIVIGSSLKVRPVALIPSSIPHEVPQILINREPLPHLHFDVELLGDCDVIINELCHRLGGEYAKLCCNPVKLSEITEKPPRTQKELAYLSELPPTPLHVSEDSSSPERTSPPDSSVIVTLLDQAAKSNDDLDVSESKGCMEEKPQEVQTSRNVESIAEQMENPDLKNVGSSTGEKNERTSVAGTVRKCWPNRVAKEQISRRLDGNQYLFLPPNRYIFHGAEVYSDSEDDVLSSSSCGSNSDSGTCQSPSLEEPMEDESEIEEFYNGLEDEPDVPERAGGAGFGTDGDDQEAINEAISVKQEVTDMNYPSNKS

| SMILES | TSA(without NAD+) / Primary screening (TSA) / delta Tm (K) |
| --- | --- |
| O=C(CC12CC3CC(CC(C3)C1)C2)NN/C=C1/C(=O)N(Cc2ccccc2)C(=O)c2ccccc21 | 0.32 K |
| CC(Nc1cccc(C(N)=O)c1)C1CN(Cc2ccccc2)CCO1 (centres unmarked) | -0.18 K |
| CCC(N)COC (centres unmarked) | -0.18 K |
| O=C(Nc1cccc(S(=O)(=O)N2CCOCC2)c1)c1cn(-c2ccccc2)nc1-c1ccc(Cl)cc1 | 0.58 K |
| CCOc1cc(N2CCOCC2)c(OCC)cc1NC(=O)C1=COCCO1 | -0.15 K |
| Nc1nc(-c2c(-c3ccccc3)[nH]c3ccccc23)cs1 | 0.09 K |
| CC1(C)CC1N (centres unmarked) | -0.22 K |
| Cc1ccc(Nc2nnc(SCC(=O)Nc3cc(C)c(C)cc3[N+](=O)[O-])s2)cc1 | -0.03 K |
| Cc1nc(N2CCC(C(N)=O)CC2)c2c3c(sc2n1)CCCCC3 | 0.78 K |
| Cc1c(CCC#N)c(Cl)n2c(nc3ccccc32)c1C#N | -0.04 K |
| Cc1ccc(N(C)S(=O)(=O)c2cccc(C(=O)Nc3cccc(C(=O)NC4CC4)c3)c2)cc1 | 0.06 K |
| NC(=O)NCc1ccc(C(=O)Nc2nc(-c3c[nH]c(C(N)=O)c3)cs2)cc1 | -0.03 K |
| O=C1CCCN1Cc1ccc(-c2ccccc2CNC(=O)C23CC4CC(CC(C4)C2)C3)cc1 | -0.28 K |
| NC(=O)Cn1cnc2c(cnn2-c2ccccc2)c1=O | -0.08 K |
| CC1CCc2[nH]c3ccc(C(=O)OCC(=O)NC(=O)NC45CC6CC(CC(C6)C4)C5)cc3c2C1 (centres unmarked) | 0.27 K |
| CC(C#N)(NC(=O)CNc1cccnc1-c1ccccc1)C1CC1 (centres unmarked) | 0.08 K |
| O=C1/C(=C/NNC(=O)C23CC4CC(CC(C4)C2)C3)c2ccccc2C(=O)N1Cc1ccccc1 | 0.46 K |
| Cc1cccc2c(CC(=O)O)c(-c3ccccc3)[nH]c12 | -0.02 K |
| CC(=O)Nc1ccc(NC(=O)c2ccccc2SCC(=O)NC23CC4CC(CC(C4)C2)C3)cc1 | -0.21 K |
| Cc1ccc(NC(=O)C(OC(=O)C23CC4CC(CC(O)(C4)C2)C3)c2ccccc2)c([N+](=O)[O-])c1 (centres unmarked) | 0.07 K |
| CCOc1cc(/C=N/NC(=O)c2cc3c(s2)CCCC3)ccc1OCC(=O)Nc1cccc(C(F)(F)F)c1 | 5.11 K |
| COc1ccc(C(=O)NCCc2ccc(-c3csc(C)n3)s2)cc1 | 0.07 K |
| COc1ccc(N(C)S(=O)(=O)c2cccc(C(=O)Nc3ccc(C)cc3)c2)cc1 | 0.17 K |
| O=C(/C=C/c1ccc(F)cc1)NCCCn1ccc2ccccc21 | 0.08 K |
| CN(c1ccccc1)S(=O)(=O)c1cccc(NC(=O)CNc2cccc3ccccc23)c1 | 0.17 K |

| SMILES | TSA(without NAD+) / Primary screening (TSA) / delta Tm (K) |
| --- | --- |
| CCCCOc1cc(C2NC(N)=Nc3nc4ccccc4n32)ccc1OC (centres unmarked) | -0.17 K |
| Cc1oc2cc(OC(C)C(=O)NCc3ccco3)ccc2c(=O)c1-c1c(F)cccc1Cl (centres unmarked) | -0.11 K |
| CS(=O)(=O)c1ccc(NC(=O)c2ccccc2SCC(=O)NC23CC4CC(CC(C4)C2)C3)cc1 | -0.03 K |
| O=C1NC(=S)N/C1=C\c1cc(Br)ccc1O | -0.23 K |
| Cc1nc(N2CCN(c3cccc(C(F)(F)F)c3)CC2)c2c3c(sc2n1)CCC3 | 0.16 K |
| CC(=O)Nc1ccc(CNCc2ccccc2CN2CCCC2)cc1 | -0.12 K |
| COc1cc(/C=N/NC(=O)c2cc3c(s2)CCCC3)ccc1OCC(=O)Nc1ccc(C)cc1 | -0.22 K |
| Cc1ccc(C23CC4CC(CC(C(=O)OCC(N)=O)(C4)C2)C3)cc1C | -0.22 K |
| CC(C)OC(=O)CC(Nc1ccc2nnnn2n1)c1ccccc1 (centres unmarked) | -0.07 K |
| O=C(Nc1cccc(S(=O)(=O)N2CCOCC2)c1)c1cccc(S(=O)(=O)N2CCc3ccccc32)c1 | 0.37 K |
| CCCn1nnnc1CN1C(=O)NC(Cc2c[nH]c3ccccc23)C1=O (centres unmarked) | -0.28 K |
| O=C(Nc1ccc(OC(F)F)c(Cc2ccccc2)c1)C1=COCCO1 | -0.12 K |
| O=C(COC(=O)c1ccc(CNS(=O)(=O)c2ccc(F)c(Cl)c2)cc1)c1ccccc1 | -0.03 K |
| COc1ccc(N(C)S(=O)(=O)c2cccc(C(=O)Nc3ccc4c(C)cc(=O)oc4c3)c2)cc1 | -0.13 K |
| CC1(C)C(=O)Nc2ccccc2N1C(=O)CNc1cccc2c1CCCC2 | -0.24 K |
| COc1ccc(C(N)=O)cc1NC(=O)c1nc2nc(C)cc(C)n2n1 | -0.15 K |
| CCCCCCCCNC(=O)/C(C#N)=C/c1c[nH]c2ccccc12 | 0.58 K |
| O=C(COC(=O)CNC(=O)C12CC3CC(CC(C3)C1)C2)Nc1ccccc1Cc1ccccc1 | 0.13 K |
| O=C1/C(=C\c2cc(Br)cc(Br)c2O)CC/C1=C\c1cc(Br)cc(Br)c1O | 0.55 K |
| O=C1NC(=S)NC(=O)C1=Cc1cn(-c2ccccc2)nc1-c1cc2ccccc2o1 | 0.36 K |
| O=C(NN/C=C1/C(=O)N(c2cccc(C(F)(F)F)c2)C(=O)c2ccccc21)c1cccc(S(=O)(=O)Nc2ccccc2Cl)c1 | 1.45 K |
| Cc1ccc(N(C)S(=O)(=O)c2cccc(C(=O)Nc3ccc(C(N)=O)cc3)c2)cc1 | 0.46 K |
| Cc1nc2ccccc2nc1SCc1cc(=O)n2ccsc2n1 | 0.02 K |
| CN(c1ccccc1)S(=O)(=O)c1cccc(NC(=O)CCCc2c[nH]c3ccccc23)c1 | 0.52 K |
| Cc1cc(F)ccc1N1CCCC(Nc2ccc3nnnn3n2)C1 (centres unmarked) | 0.63 K |
